Screens: PubChem BioAssay, The Scripps Research Institute Molecular Screening Center
This is a sample that favours compounds with a hit; in the whole collection about 1.8% have one here.
PME-1 inh – PME-1 (human) inhibition. recombinant PME-1, FP-Rh probe fluorescence polarization. AID 2130. inhibition, % at 5.9 µM. 320,000 compounds, 0.53% hits. Q9Y570;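 active = inhibition above the campaign mean of all compounds plus 3 SD, cut at about 26% in these data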;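 also: competitive labeling of PME-1 active site by serine hydrolase directed probe; 0% = PME-1 with DMSO and 100% = wells lacking PME-1 enzyme; inhibitors block probe labeling so polarization falls and inhibition rises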
PAD4 inh – blocks human protein arginine deiminase 4. Q9UM07. recombinant PAD4, RCA probe fluorescence polarization. inhibition, % at 6.36 µM. 330,000 compounds, 0.41% hits;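 active = percent inhibition above a cutoff equal to the mean of all tested compounds plus 3 SD, cut at about 15% in these data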;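 also: 0% = PAD4 with RCA probe and DMSO and 100% = probe without PAD4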
Target sequence (Q9UM07 whole entry, looked up): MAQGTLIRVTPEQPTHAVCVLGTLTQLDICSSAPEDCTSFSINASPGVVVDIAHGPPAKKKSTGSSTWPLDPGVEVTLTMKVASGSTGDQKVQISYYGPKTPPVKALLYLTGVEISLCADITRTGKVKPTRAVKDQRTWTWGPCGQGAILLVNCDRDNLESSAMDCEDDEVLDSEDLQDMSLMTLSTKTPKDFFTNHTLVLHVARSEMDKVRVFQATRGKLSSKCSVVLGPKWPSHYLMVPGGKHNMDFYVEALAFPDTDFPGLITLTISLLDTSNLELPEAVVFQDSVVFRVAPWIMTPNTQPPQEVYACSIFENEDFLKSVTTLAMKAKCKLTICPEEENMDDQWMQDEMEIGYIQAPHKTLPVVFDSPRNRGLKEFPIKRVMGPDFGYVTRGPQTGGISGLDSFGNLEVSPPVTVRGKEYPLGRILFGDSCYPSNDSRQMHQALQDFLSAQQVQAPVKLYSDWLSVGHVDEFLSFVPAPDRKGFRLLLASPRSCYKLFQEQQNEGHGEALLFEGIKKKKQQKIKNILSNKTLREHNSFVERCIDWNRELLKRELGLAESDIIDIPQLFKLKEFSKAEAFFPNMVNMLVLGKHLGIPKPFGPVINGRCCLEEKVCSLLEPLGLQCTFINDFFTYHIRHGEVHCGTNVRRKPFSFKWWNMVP
GSTO1 inh – counter-screen for RBBP9 inhibitors: inhibitors of human GSTO1. P78417. recombinant GSTO1, activity-based probe fluorescence polarization. inhibition, % at 5.96 µM. 300,000 compounds, 1.1% hits. AID 1974;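 active = inhibition above the campaign mean inhibition plus 3 SD, cut at about 35% in these data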;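 also: 0% = GSTO1-1 with DMSO and 100% = wells lacking GSTO1-1 enzyme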
LYPLA2 inh – counter-screen for PME1 inhibitors: inhibitors of human LYPLA2. recombinant LYPLA2, FP-Rh probe fluorescence polarization. AID 2177. 320,000 compounds, 0.38% hits. O95372. inhibition, % at 5.9 µM;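 active = inhibition above the screen-wide mean plus 3 SD, limit set per campaign, cut at about 26% in these data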;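 also: 0% = LYPLA2 with DMSO and 100% = wells lacking LYPLA2 enzyme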
LYPLA1 counter – LYPLA1 (human) inhibition in PME1 counter-screen | O75608 | recombinant LYPLA1, FP-Rh probe fluorescence polarization | inhibition, % at 5.9 µM | 320,000 compounds, 0.16% hits | AID 2174;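 active = inhibition above the mean of all tested compounds plus 3 SD, set per campaign, cut at about 14% in these data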;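 also: inhibitors block serine hydrolase probe labeling of LYPLA1 so polarization falls; 0% = enzyme with DMSO and 100% = wells lacking LYPLA1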
Fam108B inh – Fam108B inhibition, counter-screen for RBBP9 inhibitors. recombinant Fam108B, FP-Rh probe fluorescence polarization. inhibition, % at 9.51 µM. 300,000 compounds, 0.33% hits. AID 1947;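 active = inhibition above the screen mean inhibition plus 3 SD, computed separately per campaign, cut at about 18% in these data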;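 also: inhibitors lower polarization as less probe binds the enzyme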
PAD4 FP conf – confirmation of human PAD4 inhibitors. 1,200 compounds, 28% hits. inhibition, % at 6.36 µM. recombinant PAD4, RCA probe fluorescence polarization. shares compounds with PAD4 inh;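 active = mean inhibition across replicates above the hit cutoff set by the earlier primary screen, cut at about 15% in these data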;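 also: inhibitors block active-site labeling by the probe so polarization falls; 0% = PAD4 with probe and DMSO and 100% = probe without PAD4 enzyme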
* hit, by the source's call; / = not tested or not shown.

SMILES | PME-1 inh | PAD4 inh | GSTO1 inh | LYPLA2 inh | LYPLA1 counter | Fam108B inh | PAD4 FP conf
COc1ccc(CCn2c(C)cc(C(=O)CSc3nc(N)cc(=O)[nH]3)c2C)cc1 | -15.4 | 30.5* | -14.2 | -7.5 | -6.6 | -0.3 | 9.2
COc1ccccc1N1CCN(C(=O)c2coc(=O)c(Br)c2)CC1 | -1.8 | 34.3* | -2.3 | -4.5 | -0.3 | -0.1 | -0.6
Cc1nn2c(nc1=O)SCC(c1ccccc1)=N2 | -4.3 | 18.2* | 8.8 | -4.3 | 3.1 | -5.3 | -6.5
Cc1c(NC(=O)COC(=O)c2ccc(Cl)nc2)c(=O)n(-c2ccccc2)n1C | / | 0.6 | / | / | / | / | /
Cc1ccc(NC2=CC(=O)C(=O)c3ccccc32)c(C)c1 | 12.9 | -12.3 | / | 5.6 | 2.4 | / | /
COCCOC(=O)c1c(C)n(C)c2ccc(OC(=O)c3c(OC)cccc3OC)cc12 | -7.6 | 29.2* | -5.8 | 0.3 | -4.9 | 7.6 | 22.6*
Fc1ccccc1-c1cc2ccccc2cn1 | -4.0 | 15.4* | / | 1.6 | -2.8 | / | 12.3
Cc1ccc(C2CC(=O)Oc3cc(C)c(Br)c(C)c32)cc1 (stereo not drawn) | / | 4.0 | / | / | / | / | /
Nn1cnnc1N/N=C/c1ccc(F)cc1 | 3.0 | 40.7* | 18.3 | -1.4 | -0.7 | -3.7 | 2.7
CC(=O)c1ccc(OC(=O)COc2ccccc2Cl)cc1 | -4.0 | -5.7 | -6.7 | 3.2 | 3.9 | 3.7 | /
O=C(O)C1CCCCC1C(=O)Nc1ccc(S(=O)(=O)N2CCCC2)cc1 (stereo not drawn) | -1.5 | -2.1 | 0.1 | -4.9 | -4.4 | -1.4 | /
Oc1ccc2ccccc2c1C=NCc1ccccc1 | 10.7 | 19.4* | 33.6 | -3.1 | -1.0 | 10.2 | -1.6
O=C(Nc1ccc(Oc2cccnc2)cc1)C1CCN(Cc2ccc(F)cc2)CC1 | -1.1 | -6.1 | 8.1 | -4.1 | -2.6 | -2.9 | /
CC(C)C(=O)N(c1ccc2oc(=O)sc2c1)S(=O)(=O)c1cccs1 | 2.3 | 14.5 | 16.7 | 3.0 | 2.5 | 4.3 | /
CCN(CC)S(=O)(=O)c1ccc(Cl)c(C(=O)Nc2cc(C)nn2-c2ccccc2C(F)(F)F)c1 | 3.5 | 18.2* | 6.9 | -1.0 | -2.5 | -3.4 | -3.0
Cc1[nH][nH]c(=O)c1C(c1ccc(O)c(Br)c1)c1c(C)[nH][nH]c1=O | 3.1 | -6.1 | 25.5 | -9.0 | -3.9 | 1.3 | /
CCOC(=O)CNC(=O)c1sc(NC(=O)c2cccc(F)c2)nc1C | -2.2 | 25.3* | 1.1 | 2.1 | 0.2 | 1.0 | 2.2
